According to PubChem BioAssay AID2551 (National Center for Advancing Translational Sciences (NCATS), 2010):
Hit rate of the full screen: of about 310,000 compounds, about 17,000 (5.5%) were called active. A call without a number means that no potency is given here. About 11% were inconclusive and are not listed. Many of the other results were omitted from the sample, so actives are more common in it than they were. A number with no mark means an inactive call. Calls follow the shape of the dose curve; as a rule, active = well fitted inhibition curve with a large enough effect; inconclusive = small, poorly fitted or top-dose-only effect, or effect the other way; inactive = no such curve, though single readings can be large or run the other way.

The compounds below were run against Nuclear receptor ROR-gamma (Mus musculus) (UniProt P51450) (assay: qHTS for inhibitors of ROR gamma transcriptional activity). Conditions: Drosophila S2 Gal4-RORgamma UAS-luciferase reporter, 20 h; series mostly up to 53.6 µM.
Chain of Nuclear receptor ROR-gamma (Mus musculus) (P51450 whole entry, looked up, the tested form may be a part): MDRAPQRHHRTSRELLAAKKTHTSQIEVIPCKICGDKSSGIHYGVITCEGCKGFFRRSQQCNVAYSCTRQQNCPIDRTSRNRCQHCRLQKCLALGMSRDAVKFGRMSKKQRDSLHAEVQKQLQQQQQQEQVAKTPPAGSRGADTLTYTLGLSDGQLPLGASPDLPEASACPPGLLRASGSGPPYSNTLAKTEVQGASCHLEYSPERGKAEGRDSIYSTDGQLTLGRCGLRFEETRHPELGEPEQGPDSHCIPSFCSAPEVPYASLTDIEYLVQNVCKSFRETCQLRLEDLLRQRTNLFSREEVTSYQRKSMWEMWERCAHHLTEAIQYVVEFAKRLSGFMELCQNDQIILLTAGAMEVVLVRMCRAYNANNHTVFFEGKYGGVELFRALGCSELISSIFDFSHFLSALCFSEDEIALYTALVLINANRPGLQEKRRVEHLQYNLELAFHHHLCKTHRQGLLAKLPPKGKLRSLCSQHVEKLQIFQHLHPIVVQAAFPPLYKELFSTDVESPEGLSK
How it was run: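 In this cell-based reporter format, copper sulfate (700 uM final) drives Gal4–ROR gamma fusion expression from a metallothionein promoter in Drosophila Schneider cells; compounds preincubated 1 hr, reporter read after 20 hr at ambient temperature.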
Also: nearly all actives have a fitted effect of over 60% in size.
Potency is read from the fitted curve at half-maximal effect.

Structure (SMILES) | Potency | activity change, negative = inhibition
O=C(CCC(=O)N/N=C/c1ccc(Br)o1)N/N=C/c1ccc(Br)o1 | inactive | 
COc1ccc(S(=O)(=O)Nc2ccc(O)c(Sc3nc4ccccc4s3)c2)cc1 |  | 1.49% [at 10 µM]
O=C(Nc1cc(-c2nc3ncccc3o2)ccc1Cl)c1ccco1 | inactive | 
COC(=O)c1cc(S(=O)(=O)NCC2CCN(Cc3ccc(Cl)cc3)CC2)cn1C | inactive | 
COC(=O)c1ccc(NC(=O)c2cc3c(CO)cnc(C)c3oc2=Nc2cccc(C(N)=O)c2)cc1 | inactive | 
Cc1ccnc(NS(=O)(=O)c2ccc(NC(=O)c3ccc(S(=O)(=O)N4CCOCC4)cc3)cc2)n1 | inactive | 
Cc1ccc(SCC(=O)Nc2ncc(C)s2)cc1 | inactive | 
COc1ccccc1-c1nc(N2CCN(C)CC2)c2ccccc2n1 | inactive | 
O=C1C=CC(=O)N1c1ccc(N2CCCCC2)cc1 | 5.62 µM (active) | 
O=C(CN1CCN(c2ccc(F)cc2)CC1)Nc1cccc(C(F)(F)F)c1 | inactive | 
COc1ccc(C)cc1N(C(=O)Cn1nnc(-c2ccc(C)o2)n1)C(C(=O)NC1CCCC1)c1ccncc1 (centres undefined) | inactive | 
COc1ccc(-c2c3c(=O)n(C)c(=O)n(C)c3cn2-c2cccc(OC)c2)cc1 | inactive | 
CNC(=S)NNC(=O)c1ccc(N(C)C)cc1 | inactive | 
CCCCc1nc2cc(C(=O)N3CCCCC3CCO)ccc2o1 (centres undefined) | inactive | 
COc1ccc(CN(C)C(=O)c2cc(-c3ccc(C)cc3C)nc3ccccc23)c(OC)c1OC | inactive | 
Oc1ccccc1CN1CCN(C(c2ccccc2)c2ccccc2)CC1 | inactive | 
Oc1c(Br)cc(/C=N/NC(=S)NCC2CCCO2)cc1Br (centres undefined) | 0.1 µM (active) | 
O=C(N/N=C/c1cc([N+](=O)[O-])ccc1O)/C(=C\c1cccs1)NC(=O)c1ccccc1 | 11.2 µM (active) | 
CC(=O)Nc1nc2ccccc2n1Cc1ccc(C)cc1 | 1.26 µM (active) | 
COc1cccc(NS(=O)(=O)c2ccc3[nH]cc(C(=O)NCCCOC(C)C)c(=O)c3c2)c1 | inactive | 
c1ccc(CN2CCC(N=C3NN=C(c4ccc5c(c4)OCCO5)CS3)CC2)cc1 | 10 µM (active) | 
CC1CCN(S(=O)(=O)c2ccc3c(ccn3CC(=O)O)c2)CC1 | inactive | 
CN(C)C(=O)Cn1c(=O)n(S(=O)(=O)c2ccccc2)c2ccccc21 | inactive | 
Cc1ccccc1N(C(=O)CNC(=O)c1cccs1)C(C(=O)NC1CCCC1)c1ccncc1 (centres undefined) | inactive | 
CCN(CC)S(=O)(=O)c1cccc(-c2n[nH]c(=S)n2/N=C/c2ccc(C(=O)OC)cc2)c1 | inactive | 
CCc1ccc(NC(=O)NC(C)c2ccc3c(c2)OCO3)cc1 (centres undefined) | inactive | 

Structure (SMILES) | Potency | activity change, negative = inhibition
COc1ccc(-c2noc(CNC(=O)C(C)Oc3ccccc3)n2)cc1 (centres undefined) | inactive | 
Cc1cn([C@H]2CC(F)[C@@H](CO)O2)c(=O)[nH]c1=O (some centres undefined) | inactive | 
O=C(NNC(=S)Nc1ccc(F)cc1)[C@H]1C[C@@H]1c1ccccc1 | inactive | 
COc1ccc(C(=O)NC2CC(C)(C)Cc3c2cnn3-c2ccccc2)c(OC)c1 (centres undefined) | inactive | 
CCCCN1C(=O)/C(=C2/Sc3ccc(Cl)cc3N2CC)SC1=S | inactive | 
Cc1onc(C(=O)NN)c1C(=O)N1CCN(C(c2ccccc2)c2ccccc2)CC1 | inactive | 
O=C(Cn1cnc2ccccc21)N/N=C/c1ccco1 | 12.6 µM (active) | 
COc1ccc(-c2nn(-c3ccccc3)cc2/C=C\C(=O)Nc2ccc(C(=O)O)cc2)cc1 | inactive | 
Cc1cc2c(c(=O)n1Cc1ccccc1)C1O[C@](CCCCN3C(=O)c4ccccc4C3=O)(Cc3ccccc31)O2 |  | 18.4% [at 10 µM]
Cc1cccc([C@@H]2[C@@H]3C(=O)N(Cc4ccccc4)C(=O)[C@@H]3[C@]3(C)C(=O)N(c4ccc(Br)cc4)C(=O)N23)c1 | inactive | 
CSc1nc2sc3c(c2c(=O)[nH]1)CCc1ccccc1-3 | inactive | 
Cn1c(=O)[nH]c(=O)c2c1nc(N1CCN(C(c3ccccc3)c3ccccc3)CC1)n2CCO | inactive | 
O=C(CN(Cc1ccc(Br)cc1)S(=O)(=O)c1ccccc1)NCc1ccncc1 | inactive | 
COc1ccccc1/C=C/C(=O)NC1CC2CCC1C2 (centres undefined) | inactive | 
COc1ccc(-c2ccc(CNCCCN3CCOCC3)o2)cc1Cl | inactive | 
CCNC(=O)CCc1nc(-c2ccc(C)cc2)no1 | inactive | 
NC(=O)c1cc(S(=O)(=O)N2CCCC2)ccc1OCc1ccc(F)cc1 | inactive | 
Nc1nnnn1CC(=O)N/N=C/c1ccc(-c2cccc(Cl)c2)o1 | inactive | 
COc1ccc(CCN2C(=O)C(C)=C(C)C2=O)cc1OC | inactive | 
COc1ccccc1NC(=O)CSc1nnc(CNC(=O)c2ccccc2F)o1 | inactive | 
O=C(N/N=C/c1ccc([N+](=O)[O-])o1)c1cn(-c2ccccc2)nc1-c1ccc(F)cc1 | inactive | 
CC1CCN(C(=O)/C(=C\c2ccccc2)NC(=O)c2ccccc2)CC1 | inactive | 
COc1ccc(OC)c(NC(=O)c2cccc(S(=O)(=O)N3CCN(C(C)=O)CC3)c2)c1 | inactive | 
COc1ccccc1N1CCN(S(=O)(=O)c2ccc(Cl)cc2)CC1 | inactive | 
O=c1c(-c2ccccc2Cl)c[nH]n1-c1ccccc1 | inactive | 
Cc1c(C)c(C)c(S(=O)(=O)NCCc2ccccn2)c(C)c1C | inactive | 

Structure (SMILES) | Potency | activity change, negative = inhibition
CCCCc1cc(=O)oc2c(C)c(OCC(=O)N3CCC(C(N)=O)CC3)ccc12 | inactive | 
CC1(C)Cc2nc3sc4c(SCC(=O)NC(c5ccccc5)c5ccccc5)ncnc4c3cc2CO1 | inactive | 
CCN1CCN(C(=O)C2CCCN(S(=O)(=O)c3ccc(OC)c(OC)c3)C2)CC1 (centres undefined) | inactive | 
CC1CC2=C(CC1/C=N/NC(N)=S)C(C)(C)CCC2 (centres undefined) | 1.41 µM (active) | 
COc1ccc(OC)c(C(C)NC(=S)Nc2ccc(S(=O)(=O)Nc3ncccn3)cc2)c1 (centres undefined) | inactive | 
CC1(C)Oc2ccc3ccc(=O)oc3c2/C(=N/O)C1=O | inactive | 
FC(F)(F)Oc1ccc(NC(=S)NCc2ccccc2)cc1 | 7.08 µM (active) | 
CC1(C)C2CCC1(CS(=O)(=O)NCCc1c[nH]c3ccccc13)C(=O)C2 (centres undefined) | inactive | 
COc1ccc(NC2=CC(=S)NC(C)(C)C2)cc1 | 7.08 µM (active) | 
O=C(NCc1ccco1)/C(=C\c1cccc([N+](=O)[O-])c1)NC(=O)c1ccco1 | inactive | 
O=C(COC(=O)c1ccccn1)Nc1cccc2ccccc12 | inactive | 
CC1CCN(C(=O)/C(=C\c2ccccc2F)NC(=O)c2ccccc2)CC1 | inactive | 
Cc1c(Cl)c([N+](=O)[O-])nn1CC(=O)NCCCN1CCOCC1 | inactive | 
Cc1sc2ncn(CC(=O)NCCCC(=O)N3CCN(c4ccccc4F)CC3)c(=O)c2c1C | inactive | 
COc1ccc(C2/C(=C(/O)c3ccccc3)C(=O)C(=O)N2C)c(OC)c1 (centres undefined) | inactive | 
O=C(Nc1cccc(Cl)c1Cl)c1ccccc1NC(=O)C1CC=CCC1C(=O)O (centres undefined) | inactive | 
COc1cc(/C=N/Nc2ccc(C)cc2)cc(Br)c1O | inactive | 
O=C(CCN1c2ccccc2Sc2ccccc21)Nc1ccccc1 | inactive | 
CCC(CC)COC(=O)C1=C(C)NC(=O)NC1c1ccc([N+](=O)[O-])cc1 (centres undefined) |  | -0.183% [at 1.91 µM]
Cc1cccc(C(=O)NC(=S)N2CCN(c3ccc([N+](=O)[O-])cc3)CC2)c1 | 0.447 µM (active) | 
CN(CC1CCCO1)S(=O)(=O)c1ccc(C(=O)Nc2ccc([N+](=O)[O-])cc2)cc1 (centres undefined) | inactive | 
COc1ccc(C(=O)O/N=C(\N)c2ccccn2)cc1[N+](=O)[O-] |  | -42.4% [at 1.91 µM]
CN(CC(=O)Nc1ccccc1[N+](=O)[O-])Cc1ccc(Br)cc1 | inactive | 
O=C(Cn1nc(C(=O)O)c2ccccc2c1=O)Nc1ccc(F)cc1 | inactive | 
CCNC(=O)CCc1nc(-c2ccc(C(C)(C)C)cc2)no1 | 0.0447 µM (active) | 
CNC(=O)C(=O)N/N=C/c1ccccn1 | inactive | 

Structure (SMILES) | Potency | activity change, negative = inhibition
COc1cccc(CNc2ncc(-c3ccccc3)n2C)c1 | inactive | 
COc1ccc2c(c1)SC(C)CC2=O (centres undefined) | inactive | 
Cc1nc([N+](=O)[O-])cn1CC(=O)Nc1ccc(Cl)cc1 | inactive | 
CSc1ccc(NC(=O)/C=C/C(=O)O)cc1 | 0.0794 µM (active) | 
CCN(CC)c1ccc(/C=N/Nc2nc(C)cc(C)n2)c(O)c1 | 1.78 µM (active) | 
Cc1ccc(C(=O)Oc2ccc(C(=S)N3CCOCC3)cc2)cc1 | inactive | 
Cc1ccn(CCC(=O)N2c3ccccc3CC2C)n1 (centres undefined) | inactive | 
CC(=O)C1(C)N(O)C(C)(C)C(c2cccs2)=[N+]1[O-] (centres undefined) | 4.47 µM (active) | 
CCOc1ccc(-n2c(SCC(N)=O)nnc2-c2ccco2)cc1 | inactive | 
CC1=C(C(=O)NC2CC(C)(C)Cc3c2cnn3-c2ccc(C)cc2)OCCO1 (centres undefined) | inactive | 
CSc1ccccc1OCc1cc(C(=O)N(C)CCc2c(C)n[nH]c2C)no1 | inactive | 
CCN(CC(=O)NC(=O)NCc1ccccc1)Cc1nc2ccccc2c(=O)[nH]1 | 0.355 µM (active) | 
O=C(CCc1ccccc1)NCc1cccnc1 | inactive | 
O=C(NCc1ccc2c(c1)OCO2)c1cc(F)c(F)cc1Cl |  | -6.24% [at 1.91 µM]
COc1cc(NC(=S)NCCSc2ccc(C)cc2)cc(OC)c1 | 7.08 µM (active) | 
COc1ccc(NC(=O)C(C)N2c3cccc4cccc(c34)S2(=O)=O)c(OC)c1 (centres undefined) | inactive | 
CCc1ccccc1NC(=S)N(CCN1CCCCCC1)Cc1ccco1 | 17.8 µM (active) | 
CCOC(=O)c1ccc(NC(=O)c2nc[nH]c2C(=O)NCc2ccccc2)cc1 | 3.55 µM (active) | 
O=C(Cc1cccs1)Nc1nnc(C2CC2)s1 | inactive | 
Clc1nc(NC2CCCC2)nc(N2CCOCC2)n1 | inactive | 
Cc1nn(C)cc1CNC(=O)Nc1ccc(Cl)cc1 | inactive | 
Cc1ccc(NC(=O)c2nc[nH]c2C(=O)N[C@@H](CCCCNC(=O)OC(C)(C)C)C(=O)OC(C)(C)C)cc1 | 8.91 µM (active) | 
COc1cc(CN2CCCC(C(=O)c3ccc(SC)cc3)C2)cc(Cl)c1O (centres undefined) |  | -3.37% [at 1.91 µM]
O=c1c(-c2cccc(Cl)c2)c[nH]n1-c1ccccc1 | inactive | 
O=C(Nc1ccnc(-c2ccncc2)n1)c1cccs1 | inactive | 
COc1cccc(N(C(=O)CNC(=O)c2ccco2)C(C(=O)NC2CCCCC2)c2cccnc2)c1 (centres undefined) | inactive | 
